Consider nine molecules from the supplement of paper PMC6522484.

Molecules are shown by their SMILES. ± gives the standard deviation of the averaged measurements.

For test [1], the system named is DLD1. The test can be described thus: cell viability (CellTiter-Glo) relative to plate median (fraction of plate median); higher = more viable cells. To be noted: 5 µM; treatment time 24 h; reporter: 7TFP. Summed up: (§1)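 Each entry is a luminescence signal normalised to the plate median, averaged over independent replicates. The replicate count was two, and the cells were colorectal cancer lines with stable lentiviral TCF/Wnt firefly luciferase reporters exposed to library compounds at a final 5 µM for 24 h. Firefly luciferase and CellTiterGlo were measured on parallel plates.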
A general note: Cellular ATP, detected with luciferase, serves as a proxy for viable cell number.

The next test relates to HCT116. The test is described as above. Conditions: 5 µM; treatment time 24 h; reporter: TCF4/Wnt. The essentials:
as §1

Test [2] concerns SW480. Described as above. Conditions: 5 µM; treatment time 24 h; reporter: 7TFP. Summed up: as §1
In test [3] the test system is DLD1. The test can be described thus: TCF/Wnt firefly luciferase reporter signal relative to plate median (fraction of plate median); higher = higher Wnt reporter signal. Conditions: 5 µM; treatment time 24 h; reporter: 7TFP. Summed up:
as §1

Test [4] deals with SW480. Described as above. To be noted: 5 µM; treatment time 24 h; reporter: 7TFP. The essentials:
as §1

For the molecule `CC(C)Cn1c(=O)n(C)c(=O)c2nc[nH]c21`, the cell viability stood at 0.956 ± 0.048 in the test with DLD1 [1], 1.04 ± 0.05 in the test with HCT116 and 0.9585 ± 0.0092 in the test with SW480 [2]. Besides, the “TCF/Wnt firefly luciferase reporter signal” value with DLD1 [3] was 0.972 ± 0.054; with SW480 [4], 0.987 ± 0.018.
On the same counts, the results for `Nc1nccs1` are 0.985 ± 0.079, 1 ± 0.14, 1.02 ± 0.033, 1.06 ± 0.13 and 0.986 ± 0.021.
In the case of `O=c1ccc2cc(O)c(O)cc2o1`, the values for the cell viability in the test with DLD1 [1], with HCT116 and in the test on SW480 [2] were 1.03 ± 0.19, 1.13 ± 0.028 and 1.04 ± 0.014, respectively. Moreover, the “TCF/Wnt firefly luciferase reporter signal” value in the test on DLD1 [3] amounted to 0.994 ± 0.066; with SW480 [4], 0.893 ± 0.015.
On the same counts, the results for `O=C1C[C@@H](c2ccc(O)cc2)Oc2cc(O)cc(O)c21` are 1.045 ± 0.0071, 1.055 ± 0.0071, 1.03, 1.015 ± 0.0071 and 1.04 ± 0.021.
As to `CC12CCC(CC1=O)C2(C)C` (stereo not given), the results for the cell viability in the test with DLD1 [1], with HCT116 and with SW480 [2] were 0.974 ± 0.037, 0.941 ± 0.2 and 1.04 ± 0.05, respectively. Further, the results for the “TCF/Wnt firefly luciferase reporter signal” value in the test with DLD1 [3] and with SW480 [4] were 1.02 ± 0.061 and 0.969 ± 0.14, respectively.
The corresponding values for `CN(C)CCOC(c1ccccc1)c1ccccc1.Cn1c(=O)c2[nH]c(Cl)nc2n(C)c1=O` are 0.909 ± 0.025, 1.04 ± 0.1, 0.927 ± 0.022, 1.14 ± 0.13 and 1.12 ± 0.021.
Regarding `COc1c2ccoc2c(OC)c2oc(=O)ccc12`, the cell viability in the test on DLD1 [1] came out at 0.95 ± 0.0099; with HCT116 it was 0.966 ± 0.16; in the test with SW480 [2], 1.07 ± 0.028. Besides, the “TCF/Wnt firefly luciferase reporter signal” value in the test on DLD1 [3] was 0.982 ± 0.11; with SW480 [4], 0.927 ± 0.017.
For `CCN(CC)Cc1cc(Nc2ccnc3cc(Cl)ccc23)ccc1O`, the cell viability in the test on DLD1 [1] worked out at 0.908 ± 0.064; with HCT116, 0.967 ± 0.016; in the test with SW480 [2], 0.946 ± 0.051. Also, the figures for the “TCF/Wnt firefly luciferase reporter signal” value with DLD1 [3] and with SW480 [4] were 0.952 ± 0.17 and 0.921 ± 0.25, respectively.
With `CC1(O)CC2C(CC1O)C2(C)C` (stereo not given), the cell viability was 0.946 ± 0.051 in the test with DLD1 [1], 0.998 ± 0.06 in the test with HCT116 and 0.953 ± 0.011 with SW480 [2]. In addition, the “TCF/Wnt firefly luciferase reporter signal” value in the test on DLD1 [3] came to 0.91 ± 0.12; in the test with SW480 [4], 0.848 ± 0.16.
